Data as given in PubChem BioAssay (EPA / NIEHS).
Inconclusive results are not listed. Active and inactive are the calls of the source. How the source made its calls, unless noted: active means hit-call score of the fitted dose curve at least 0.9, where 1 is the maximum; inconclusive means response in the unintended direction; inactive means score below 0.9.

How the values were obtained:
[1] = TAMU_HCS_1.5hr_SingleDonor1434_Cytotoxicity: Cytotoxicity Assessment using High-content Screening (HCS) Fluorescent Imaging for the Texas A&M University (TAMU) 1.5-hr Human Induced Pluripotent Stem Cell (iPSC)-derived Cardiotoxicity Assay (AID 2284234)
Summary of the method: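 Nuclear counts from Hoechst 33342 imaging define cytotoxicity here, with EC10 (10% cell-count loss relative to DMSO) as point of departure. iPSC cardiomyocytes received 0.2-100 uM test chemical in 0.5% DMSO for 1.5 h at 37 C.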

[2] = TAMU_PeakParms_SingleDonor1434_QT: Texas A&M University (TAMU) 1.5-hr Human Induced Pluripotent Stem Cell (iPSC)-derived Cardiomyocytes Calcium (Ca+2) Flux Assay for Cardiotoxicity: QT (decay-rise ratio) (AID 2284235)
Summary of the method: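 Decay/rise ratio of calcium-flux fluorescence scored after 90 min exposure (37C) of donor 1434 iPSC cardiomyocytes to 0.2–100 uM (0.5% DMSO). Beat-cessation and severe-notch points removed; POD is EC05, a 5% rise over DMSO.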

[3] = CCTE_Mundy_HCI_Cortical_NOG_NeuronCount: CCTE's Neurite Outgrowth Assay in rat cortical cells for Neuron Count, Mundy Lab (AID 2284236);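 further: neurons counted by imaging betaIII-tubulin and Hoechst stained cortical cells; cells exposed to compound for about 48 hours before fixation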
Summary of the method: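 Read-out: neuron number by high-content imaging of betaIII-tubulin (Alexa Fluor-488) and Hoechst-labelled rat primary cortical cells.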

[4] = CCTE_Mundy_HCI_Cortical_Synap_Neur_Matur_NeuronCount: CCTE's Synaptogenesis and Neurite Maturation Assay in rat cortical cells for Neuron Count, Mundy Lab (AID 2284242);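 on AC50: hits reduce neuron count versus DMSO baseline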
Summary of the method: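 Measured at DIV 12: fluorescently labelled neurons (Hoechst nuclei, MAP2) in rat primary cortical cultures, counted by high-content imaging. AraC suppressed glia from DIV 5; DMSO served as negative control.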

[5] = CCTE_Mundy_HCI_Cortical_NOG_BPCount: CCTE's Neurite Outgrowth Assay in rat cortical cells for Branch Point Count, Mundy Lab (AID 2284237; active means hit-call score of the fitted dose curve at least 0.9, where 1 is the maximum; inactive means score below 0.9;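 on AC50: branch points counted about two days after chemical exposure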)
Summary of the method: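 Measured 50.33 h after dosing, this morphology endpoint uses rat primary cortical cultures labelled for betaIII-tubulin. Branch points are quantified by high-content imaging, with DMSO as negative control and baseline.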

[6] = CCTE_Mundy_HCI_hNP1_Casp3_7: CCTE's Caspase-Glo 3/7 Assay in human neuroprogenitor cells for Apoptosis, Mundy Lab (AID 2284240; active means hit-call score of the fitted dose curve at least 0.9, where 1 is the maximum; inactive means score below 0.9)
Procedure: CCTE_Mundy_HCI_hNP1_Casp3_7 is a multiplexed, cell-based-readout assay that uses neural stem cells derived from a neuroepithelial cell lineage of WA09 embryonic cells with measurements taken at […] after chemical dosing in a microplate: 96-well plate.CCTE_Mundy_HCI_hNP1_Casp3_7 is one component of the CCTE_Mundy_HCI_hNP1_Casp3_7 assay. It measures apoptosis related to caspase activation using Luminescent Reporter.Data from the assay component CCTE_Mundy_HCI_hNP1_Casp3_7 was analyzed at the endpoint CCTE_Mundy_HCI_hNP1_Casp3_7_gain in the positive analysis fitting direction relative to DMSO as the negative control and baseline of activity. Using a type of viability reporter, gain -of-signal activity can be used to understand viability effects.
Human neural progenitor cells (hNP1) were obtained as cryopreserved cells from ArunA Biomedical, Athens Georgia. Cells are plated on pre-coated poly-L-ornithine/laminin clear bottom and opaque 96 well plates (day 0). Plates are placed in a 37 °C, 5% CO2 incubator for 40 to 44 hours at which time plates are removed from the incubator and 10 uL of a freshly made chemical solution is added to each well. Apoptosis was measured based on detection of activated caspase-3/7 using the Caspase-Glo 3/7 assay kit (Promega). Twenty-four hours after chemical treatment, 50ul of Caspase-Glo 3/7 assay buffer was added to each well and the plate incubated for 30min at room temperature. Luminescence was then recorded in each well using a FLUOstar Optima plate reader.

[7] = CCTE_Mundy_HCI_hNP1_CellTiter: CCTE's Cell Titer-Glo 2 Assay in human neuroprogenitor cells for Viability, Mundy Lab (AID 2284241)
Summary of the method: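 Viability read as luminescent ATP content (CellTiter-Glo, 30 min room temperature) twenty-four hours after dosing, relative to DMSO. Cells: WA09-derived hNP1 neuroprogenitors on poly-L-ornithine/laminin, plated 40 to 44 hours before chemical.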

[8] = UKN2_HCS_IMR90_cell_viability: Viability Assessment in the University of Konstanz (UKN) Leist Lab Neural Crest Cell Migration Assay in human induced IMR90 Pluripotent Stem Cells (UKN2) (AID 2284233; active means hit-call score of the fitted dose curve at least 0.9, where 1 is the maximum; inactive means score below 0.9;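 further: cells exposed to compound for 24 h after a 24 h migration phase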)
Summary of the method: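 Viability read as calcein-AM fluorescence by high-content imaging, Hoechst co-stain, 30 min. Human iPSC (IMR90) neural crest cells had migrated 24 h into stopper-defined gaps before 24 h chemical exposure. Fitted bidirectionally relative to DMSO.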

[9] = read-out: Collagen I, COL1A1 (gene 1277); assay: BSK_MyoF_CollagenI: BioMAP Diversity Plus: MyoF Assay for Collagen I Biomarker Activity (AID 2284238; active means hit-call score of the fitted dose curve at least 0.9, where 1 is the maximum; inactive means score below 0.9); details: primary human lung fibroblasts
Summary of the method: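 ELISA readout of Collagen I after 24 h chemical treatment of primary human lung fibroblast cultures; gain of signal scored relative to DMSO vehicle baseline.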

[10] = read-out: Collagen III, COL3A1 (gene 1281); assay: BSK_MyoF_CollagenIII: BioMAP Diversity Plus: MyoF Assay for Collagen III Biomarker Activity (AID 2284239; active means hit-call score of the fitted dose curve at least 0.9, where 1 is the maximum; inactive means score below 0.9); details: primary human lung fibroblasts
Summary of the method: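 Lung fibroblast culture; 24 h compound exposure; collagen III by ELISA; gain-of-signal fit vs DMSO baseline.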

Measured: AC50

CC(C)(c1ccc(O)cc1)c1ccc(O)cc1
inactive: [1] | [2] | [3] | [4]

CC(=O)[C@H]1CC[C@H]2[C@@H]3CCC4=CC(=O)CC[C@]4(C)[C@H]3CC[C@]12C
inactive: [1] | [2]

O=C(O)c1ccccc1
inactive: [2] | [3] | [5] | [6] | [7]

CCCN(CCC)C(=O)SCC
inactive: [8] | [6] | [7]

S=C([S-])NCCNC(=S)[S-].[Mn+2]
inactive: [6] | [4]
active: [8] 16.1 µM

CC1(C)C(C=C(Cl)Cl)C1C(=O)OCc1cccc(Oc2ccccc2)c1 (centres undefined)
inactive: [2] | [6] | [7]
active: [3] 78.4 µM | [5] 84.5 µM | [4] 5.69 µM

CCN(CC)C(=O)c1cccc(C)c1
inactive: [8] | [3] | [5] | [6] | [7] | [4]

Cc1nn(C)c(Oc2ccccc2)c1C=NOCc1ccc(C(=O)OC(C)(C)C)cc1
active: [8] 14 µM | [3] 0.327 µM | [5] 0.014 µM | [6] 8.5 µM | [4] 0.00225 µM

c1ccc2[nH]c(-c3cscn3)nc2c1
inactive: [1] | [2]

CCC(C)OC(=O)N1CCCCC1CCO (centres undefined)
inactive: [9] | [10]

S=C(S)NCCNC(=S)S.[Mn+2].[S-]C([S-])=NCCN=C([S-])[S-].[Zn+2]
inactive: [5] | [6]

COCCO
inactive: [1] | [9] | [10]

CSC(=O)c1cccc2nnsc12
inactive: [5] | [6] | [7]

N#CSCSc1nc2ccccc2s1
active: [9] 5.73 µM | [10] 5.71 µM

C#CCOC(=O)[C@@H](C)Oc1ccc(Oc2ncc(Cl)cc2F)cc1
inactive: [8] | [3] | [5] | [6] | [7] | [4]
